Here are results for 14 compounds from PubChem BioAssay (NCI).

Among the test systems are NCI-H23 lung; NCI-H226 lung; NCI-H322M lung; HOP-62 NSCLC; NCI-H460 lung; NCI-H522 lung; A549/ATCC NSCLC; 786-0 renal; COLO 205 colon; DU-145 prostate.
Assay in all cases: NCI-60 one-dose screen, 48 h (100 = growth as untreated, 0 = no growth, -100 = all killed)
Common to all, as to details: 10 µM

Molecules are shown by their SMILES. Compounds without any hit were thinned out: in the full panel of roughly 83,000, 20% have a hit.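 96-well plates, one dose, 48 hours. Percent growth reported; active if below 10.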 Values without a mark were called inactive. Calls of active or inactive are those of the source.

For the compound `O=C1OCC2=C1C(c1cccc(Br)c1)c1cc3c(cc1N2CCO)CCC3` (stereo not given), the growth was 21.1% in the assay with NCI-H23 lung; -15.7% (active) with NCI-H226 lung; 36.8% in the assay with NCI-H322M lung; 28.4% with HOP-62 NSCLC; -6.92% (active) in the assay on NCI-H460 lung; -31.4% (active) with NCI-H522 lung. Further, the growth was 12.5% in the assay on A549/ATCC NSCLC, 19.1% with 786-0 renal, -29.1% (active) in the assay with COLO 205 colon and -28.9% (active) in the assay with DU-145 prostate.

Take `CN(C)N=Nc1nn(C(=O)Nc2ccc(Cc3ccccc3)cc2)c2ccccc12`: the growth was 61% with NCI-H23 lung; 69.2% with NCI-H226 lung; 81.3% in the assay with NCI-H322M lung; 70.6% in the assay with HOP-62 NSCLC; 11.4% in the assay with NCI-H460 lung; 42.3% in the assay with NCI-H522 lung. The growth in the assay with A549/ATCC NSCLC was 31.5%; in the assay with 786-0 renal it was 49.9%; with COLO 205 colon, -53.4% (active); in the assay with DU-145 prostate, 60.8%.

In the case of `CC(=O)n1c(-c2ccc(Cl)c(Cl)c2)cn(-c2ccc(Cl)cc2)c1=O`, the growth was 27.5% in the assay with NCI-H23 lung; 76.2% with NCI-H226 lung; 69% in the assay with NCI-H322M lung; -29.1% (active) in the assay with HOP-62 NSCLC; 3.52% (active) in the assay with NCI-H460 lung; 36.7% in the assay on NCI-H522 lung. Moreover, the growth with A549/ATCC NSCLC is -10.1% (active); with 786-0 renal, 2.32% (active); in the assay on COLO 205 colon, -19.2% (active); in the assay with DU-145 prostate, 0.358% (active).

As to `NC1(C(=O)O)CSSC1`, the growth was 49.8% in the assay with NCI-H23 lung; 60.5% in the assay on NCI-H226 lung; 109% in the assay with NCI-H322M lung; 35.9% with HOP-62 NSCLC; 13.3% in the assay on NCI-H460 lung; 121% with NCI-H522 lung. Besides, the growth was 22.1% in the assay on A549/ATCC NSCLC, 107% in the assay with 786-0 renal, 102% in the assay with COLO 205 colon and 78.8% in the assay with DU-145 prostate.

Turning to `COc1cc([C@@H]2c3cc4c(cc3C(Br)[C@H]3COC(=O)[C@H]23)OCO4)cc(OC)c1OC` (stereo not given in full), the growth is 4.09% (active) in the assay on NCI-H23 lung; 97.8% with NCI-H226 lung; 42.2% with NCI-H322M lung; -13% (active) in the assay on HOP-62 NSCLC; -50.8% (active) in the assay with NCI-H460 lung; -46.5% (active) with NCI-H522 lung. Moreover, the growth is -24% (active) with A549/ATCC NSCLC, 9.16% (active) with 786-0 renal, -88.4% (active) in the assay on COLO 205 colon and -82.4% (active) in the assay with DU-145 prostate.

`N#CC1=C(Nc2ccccc2Cl)SC(c2ccccc2O)NC1=O` (stereo not given): the growth with NCI-H23 lung is 112%; in the assay on NCI-H226 lung, 120%; with NCI-H322M lung it was 114%; with HOP-62 NSCLC, 115%; in the assay with NCI-H460 lung it was 121%; with NCI-H522 lung it was 1.13% (active). Also, the growth with A549/ATCC NSCLC is 56.4%; in the assay with 786-0 renal, 114%; with COLO 205 colon, 121%; with DU-145 prostate, 117%.

As to `CSc1cc(SC)ncn1`, the growth with NCI-H23 lung was 120%; in the assay with NCI-H226 lung it was 107%; in the assay on NCI-H322M lung, 105%; with HOP-62 NSCLC, 108%; with NCI-H460 lung it was 119%; with NCI-H522 lung, 100%. The growth with A549/ATCC NSCLC is 105%; with 786-0 renal, 103%; in the assay with COLO 205 colon, 104%; in the assay on DU-145 prostate, 115%.

With `COc1cc(/C=C2\CCCC3=C2N=C2SC=NN2C3c2cc(OC)c(OC)c(OC)c2)cc(OC)c1OC` (stereo not given), the growth was 28.9% with NCI-H23 lung; 13.6% with NCI-H226 lung; 28.4% in the assay with NCI-H322M lung; 11.8% with HOP-62 NSCLC; 1.24% (active) with NCI-H460 lung; 46.5% in the assay on NCI-H522 lung. In addition, the growth with A549/ATCC NSCLC is 13.1%; in the assay on 786-0 renal it was 32%; in the assay with COLO 205 colon, 25.7%; in the assay on DU-145 prostate, 8.36% (active).

With `ClC(Cl)(Cl)c1nc2nccnc2[nH]1`, the growth was 108% in the assay on NCI-H23 lung; 98.6% in the assay on NCI-H226 lung; 90% in the assay on NCI-H322M lung; 102% with HOP-62 NSCLC; 102% in the assay on NCI-H460 lung; 95.4% with NCI-H522 lung. The growth was 101% in the assay on A549/ATCC NSCLC, 103% in the assay with 786-0 renal, 114% in the assay with COLO 205 colon and 112% in the assay on DU-145 prostate.

As to `O=C1/C(=C/c2ccc([N+](=O)[O-])s2)Oc2ccccc21`, the growth was -37% (active) in the assay on NCI-H23 lung; -0.59% (active) with NCI-H226 lung; -21.5% (active) in the assay on NCI-H322M lung; 3.77% (active) in the assay on HOP-62 NSCLC; -27.7% (active) in the assay on NCI-H460 lung; -68.8% (active) in the assay on NCI-H522 lung. In addition, the growth was -22.2% (active) in the assay on A549/ATCC NSCLC, -37% (active) in the assay with 786-0 renal, -69.2% (active) in the assay on COLO 205 colon and 4.99% (active) with DU-145 prostate.

With `c1ccc(CO[C@H]2CO[C@H]3[C@@H]2OC[C@H]3OCc2ccccc2)cc1`, the growth in the assay with NCI-H23 lung was 107%; in the assay with NCI-H226 lung, 101%; in the assay on NCI-H322M lung, 101%; in the assay on HOP-62 NSCLC, 97.7%; in the assay with NCI-H460 lung, 110%; in the assay with NCI-H522 lung it was 100%. In addition, the growth was 111% in the assay on A549/ATCC NSCLC, 104% in the assay with 786-0 renal, 100% in the assay on COLO 205 colon and 119% with DU-145 prostate.

As for `CCN1CCN(c2nc3ccccc3c3c(=O)c4ccccc4sc23)CC1`, the growth is 64.2% in the assay with NCI-H23 lung; 49.5% in the assay on NCI-H226 lung; 68.4% in the assay with NCI-H322M lung; 39.4% in the assay with HOP-62 NSCLC; 20% in the assay on NCI-H460 lung; 35.4% in the assay with NCI-H522 lung. Moreover, the growth is 31% in the assay on A549/ATCC NSCLC, 47% with 786-0 renal, 10.7% in the assay on COLO 205 colon and 33% in the assay on DU-145 prostate.

As for `COc1cc(CNCCCCCCN2C(=O)c3cccc4cccc(c34)C2=O)ccc1O`, the growth in the assay with NCI-H23 lung was 84%; in the assay on NCI-H226 lung it was 96.4%; in the assay on NCI-H322M lung, 67.3%; with HOP-62 NSCLC it was 70.3%; in the assay on NCI-H460 lung it was 78.1%; in the assay with NCI-H522 lung, 60.9%. In addition, the growth in the assay with A549/ATCC NSCLC is 64.3%; in the assay with 786-0 renal, 58.3%; in the assay on COLO 205 colon it was 45.8%; in the assay on DU-145 prostate, 80.9%.

With `CCN1CCCC1CNC(=O)c1ncc(-c2ccc(C(F)(F)F)cc2)c(NC2CCCCCC2)n1` (stereo not given), the growth is 92.5% in the assay on NCI-H23 lung; 86% in the assay with NCI-H226 lung; 84.7% in the assay on NCI-H322M lung; 97% in the assay with HOP-62 NSCLC; 80.4% in the assay on NCI-H460 lung; 69.1% in the assay on NCI-H522 lung. In addition, the growth is 77.2% with A549/ATCC NSCLC, 84.5% with 786-0 renal, 42.7% in the assay on COLO 205 colon and 83.2% with DU-145 prostate.
